# Sampled rows, rich in hits. Any-hit rate of the full collection: about 19%.
# HT1080-NT tox – kills 2HG-producing HT-1080-NT fibrosarcoma cells; HT-1080-NT fibrosarcoma viability, CellTiter-Glo ATP luminescence, 48 h; 360,000 tested, 1.6% active; Potency, µM (highest dose often 46.1 µM), usual class: cytotoxic; AID 686970;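 further: NT is the 2HG producing partner of a matched IDH1 knockdown line; nearly all actives have a fitted effect of over 55% in size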
#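 Luminescent CellTiter-Glo readout after 48 hours of compound exposure at 37 degrees C defined viability of HT-1080-NT cells. Activity was normalized to DMSO wells and cell-free media wells; concentration-response curves were fitted and assigned curve classes.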
# TDP1 cell CPT – growth inhibition of DT40 Tdp1-/-;hTDP1 cells with camptothecin (screen for TDP1 inhibitors); chicken DT40 Tdp1-/-;hTDP1 cells + 20 nM CPT, ATP luminescence, 48 h; Potency, µM (top dose mostly 46.2 µM), usual class: inhibitors; 420,000 tested, 12% active; AID 686979; further: nearly all actives have a fitted effect of over 55% in size
#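 Chicken DT40 Tdp1-/- cells complemented with human TDP1, 400 cells/well, exposed to compounds plus 20 nM camptothecin for at least 48 h at 37 C; viability read as ATP content by CellTiter-Glo luminescence.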
# KB-3-1 cytotox – kills parental KB-3-1 adenocarcinoma cells; KB-3-1 viability, CellTiter-Glo ATP luminescence, 72 h; Potency, µM (doses to about 46.1 µM), actives largely listed as cytotoxic; 400,000 tested, 1.4% active; AID 1347075; further: nearly all actives have a fitted effect of over 60% in size
#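 Parental KB-3-1 adenocarcinoma cells in phenol-red-free DMEM with 10% FBS were pin-treated with compounds at several concentrations, incubated 72 h at 37 °C, and viability read by CellTiter-Glo luminescence; concentration-effect curves were fitted after normalization.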
# KB-V1 cytotox – kills drug-selected multidrug resistant KB-V1 cells; KB-V1 MDR cells viability, CellTiter-Glo, 72 h; 400,000 tested, 3.4% active; AID 1347076; Potency, µM (titrated, usually from 46.1 µM), actives largely listed as cytotoxic; further: nearly all actives have a fitted effect of over 60% in size
#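 KB-V1, DMEM (no phenol red) + 10% FBS; cpd pin-transferred, titration series; 72 h, 37 degrees C; CellTiter-Glo, luminescence. Data normalized, curve-fit.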
# HT1080 IDH1KD tx – HT-1080 IDH1 knockdown cell toxicity (counter line); Potency, µM (titrated, usually from 46.1 µM), hits mostly cytotoxic; HT-1080 IDH1 knockdown viability, ATP luminescence, 48 h; 360,000 tested, 2% active
#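 Assay cells: HT-1080 with IDH1 knockdown, 750 per well, RPMI/5% FBS. Exposure: 48 h at 37 °C following 2 h pre-incubation. Read: CellTiter-Glo luminescence; fitted concentration-response, curve class assigned.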
# DT40 TDP1 no CPT – qHTS for Inhibitors of human tyrosyl-DNA phosphodiesterase 1 (TDP1): qHTS in cells in absence of CPT. DT40 Tdp1-/- hTDP1 cells, no CPT, ATP luminescence, 48 h. Potency, µM (top dose mostly 46.2 µM), most hits filed as inhibitors. 420,000 tested, 15% active. AID 686978, 2013; further: nearly all actives have a fitted effect of over 55% in size
#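 Camptothecin absent (DMSO only). Human TDP1-complemented DT40 knockout cells, 400 cells/well, 37 °C for minimum 48 hr; ATP measured via CellTiter-Glo, 30 min dark incubation, luminescence.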
# A number is an active result; i = inactive; ? = inconclusive; nt = no result given; [ ] = another dose, or the depositor's remark. The call rests on the fitted dose curve; in most records, active means well fitted curve in the direction sought with a large enough effect; inconclusive means small, poorly fitted or top-dose-only effect, or another doubt; inactive means no such curve, though single readings can be large; an effect the other way counts as inactive or inconclusive.
SMILES,HT1080-NT tox,TDP1 cell CPT,KB-3-1 cytotox,KB-V1 cytotox,HT1080 IDH1KD tx,DT40 TDP1 no CPT
COc1cc(C(CCN2CCOCC2)c2c(OC)cc(OC)c3c(C)cc(=O)oc23)cc(OC)c1OC (configuration not stated),i,?,i,i,i,i
O=C1[C@H]2[C@@H](c3ccc(F)cc3)N3C(=O)N(c4cccc(Br)c4)C(=O)[C@@]3(Cc3ccccc3)[C@H]2C(=O)N1C1CCCCC1,i,i,?,?,i,i
COc1ccc(-n2c3c(cc(C(=O)NCC(=O)c4ccccc4)c2=O)C(=O)CC(C)(C)C3)cc1,i,i,i,i,i,i
CCCN(Cc1nnc(-c2ccccc2Cl)o1)C(=O)COc1ccc(Cl)cc1,i,?,i,4.11µM,i,?
CCC(CC)C(=O)NCc1ccc2c(c1)cc(C)n2C,?,10µM,i,i,i,?
COC(=O)C1C2OC(C(Br)C2Br)C1C(=O)OC (configuration not stated),i,i,i,i,i,i
CCN(CC)CCCC(C)NC(=O)c1c(NC(=O)c2ccccc2)sc2c1CCCC2 (configuration not stated),?,18µM,i,i,?,?
COc1ccc(NC(=O)c2ccc(Br)c(S(=O)(=O)N3CCOCC3)c2)cc1,i,i,?,20.6µM,i,?
COc1ccc2nc(N3CCCC3)c(C#N)cc2c1,i,i,i,13µM,i,?
CCN(Cc1ccccc1)C(=O)CCc1nc(-c2ccc(C)cc2)no1,i,29µM,i,?,i[9.24 µM],23µM
CN(C(=O)CSc1nncc2ccccc12)c1ccccc1,i,i,i,i,i,i
CCOC(=O)c1c(C)[nH]c(N=Nc2cccc(OC)c2)c1C,i,i,i,?,i,?
COc1ccc(CS(=O)(=O)/C(Cl)=C(/Cl)C(=O)Nc2ccc(OC)nc2)cc1,23µM,0.58µM,?,3.7µM,8.2µM,0.58µM
CCN(C[C@H]1N[C@@](Cc2ccccc2)(C(=O)OC)[C@H]2C(=O)N(Cc3ccccc3)C(=O)[C@@H]12)C(=O)C1CCCCC1,i,?,i,i,i,13µM
CCCSc1nc2sc3c(c2c(=O)[nH]1)CCN(Cc1ccccc1)C3,i,?,i,i,i,21µM
O=C(O/N=C\c1ccc(N2CCCCC2)c([N+](=O)[O-])c1)c1ccc(Cl)cc1Cl,i,?,i,?,i,i
COc1cc(-c2nc3c4ccccc4nc(=S)n3[nH]2)cc(OC)c1OC,i,?,i,?,i,?
CN(CCC(=O)Nc1ccc(Cl)cc1)Cc1ccccc1,21µM,i,?,i,15µM,?
CC1CCC2(C1)N=C(Nc1nc3ccccc3o1)NC1=C2C(=O)CCC1 (configuration not stated),nt,nt,i,i,nt,nt
NNC(=O)CNC(c1ccccc1)c1cc(Br)ccc1NC(=O)c1ccc(Br)cc1 (configuration not stated),i,?,i,i,i,i
O=C1Nc2ccccc2C1=Nc1cccc(Cl)c1,i,i,i,i,i,i
Cc1ccccc1OCC(=O)NCC(=O)OCc1cccc2ccccc12,nt,i,?,?,nt,i
Cc1ccc(-c2nc3ncccc3o2)cc1NC(=O)c1ccc([N+](=O)[O-])o1,?,15µM,?,18µM,?,16µM
COc1cccc(C(=O)NNC(=O)c2ccc3ccccc3c2O)c1,i,?,?,?,i,9.2µM
CC(C)Cn1c(N)c(C(=O)COC(=O)c2cc(-c3ccccc3)nc3ccccc23)c(=O)n(C)c1=O,i,21µM,?,?,i,16µM
CCCNC(=O)COC(=O)/C=C/c1cccc(F)c1,i,i,i,i,i,i
CC(C)C(=O)NC(=S)Nc1ccc(S(=O)(=O)NC(C)(C)C)cc1,i,?,i,i,i,?
COc1ccc(F)cc1C(=O)C1CCCN(Cc2ccc(Oc3ncccn3)cc2)C1 (configuration not stated),i,i,i,i,i,?

# High-throughput results from PubChem BioAssay.
